Assay results as given in PubChem BioAssay (NCI).
This is part of a sample that, as a whole, favours compounds with a hit. Of some 83,000 tested, about 20% had one in any assay.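 Results are percent growth after 48 hours of single-concentration exposure. 100 means growth as in untreated cells, lower positive values show inhibition; negative values down to -100 show cell death.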 A number with no mark means an inactive call. Calls of active or inactive are those of the source. How the source made its calls: active means growth percent below 10; inactive means the rest.

System: MDA-MB-468 breast
Test: NCI-60 one-dose screen, 48 h (100 = growth as untreated, 0 = no growth, -100 = all killed)
Conditions: 10 µM unless noted

| Structure (SMILES) | growth |
| --- | --- |
| CCCCCCCCCCCCN1C(C)=CS/C1=C\C=C\c1scc(C)[n+]1CCCCCCCCCCCC | -23% (active) |
| COc1ccc(N=Nc2nccs2)c(O)c1 | 18.6% |
| N#Cc1ccc(NC(=O)Nc2ccc(Oc3ccc(NC(=O)Nc4ccc(C#N)cc4)cc3)cc2)cc1 | 26% |
| COc1ccc(/C=c2\c(=O)n(-c3ccccc3)c3nn4c(=O)c(=O)[nH]nc4n23)cc1 | 112% |
| CN1CCN(Cc2ccc(NC(=O)c3cncc(C#Cc4cnc5ccc(N)nn45)c3)cc2C(F)(F)F)CC1 | 25.5% |
| NC(N)=N/N=C(/c1ccccc1)c1ccc(Cl)cc1 | 39.6% |
| CCN1CCN(c2cc(C)nc(N(CCNc3ccnc4cc(Cl)ccc34)Cc3ccc4c(c3)OCO4)n2)CC1 | -67.6% (active) |
| Nc1ncnc2c1c(-c1ccc(Oc3ccccc3)cc1)nn2C[C@@H]1SSC[C@@H]1O | -27.7% (active) |
| NC(N)=Nc1ccc(Oc2cccc(NC(N)=Nc3ccc(Br)c(C(F)(F)F)c3)c2)cc1 | 4.68% (active) |
| Oc1[nH]c2cc(Cl)ccc2c1/C=c1/ccc2c(c1)N=C(c1cc(F)cc(F)c1)N=2 | -19.6% (active) |
| COc1ccc(CNCCCN2C(=O)c3ccc4c5c(ccc(c35)C2=O)C(=O)N(CCCNCc2ccc(OC)c(OC)c2OC)C4=O)c(OC)c1OC | -94.8% (active) |
| CNC(=O)c1cc(Oc2ccc3nc(NC(=O)c4cccc(OC(F)(F)F)c4)sc3c2)ccn1 | 46% |
| COC(=O)[C@@H](Cc1c[nH]c2ccccc12)NC[C@@H](O)CN1C(=O)/C(=C\c2cc(OC)c(OC)c(OC)c2)c2ccccc21 | 37.9% |
| CCn1cc(C2NC(=O)c3cc(F)ccc3N2)c2cccc(Cl)c21 (configuration not stated) | 7.04% (active) |
| O=C(Nc1ccc(F)c(Cl)c1)Nc1ccc(Cl)c(Cl)c1 | 9.54% (active) |
| c1ccc2[nH]c(Cc3nc4ccccc4[nH]3)nc2c1 | 102% |
| Cc1nnc(/N=C2\NC(=O)/C(=C/C=C/c3ccccc3)S2)s1 | 53% |
| COc1ccc(NS(=O)(=O)c2ccc(-c3cnc(C4CC4)o3)cc2)cc1Cl | 9.75% (active) |
| O=C(NCCN1CCOCC1)Nc1ccc(-c2cc3c(Nc4ccc(Oc5cccc(C(F)(F)F)c5)c(Cl)c4)ncnc3s2)cc1 | -28.3% (active) |
| COc1ccc2c(c1)CCc1[nH]nc(-c3cc(OC)c(OC)c(OC)c3)c1-2 | -4.62% (active) |
| O=C1/C(=C/c2ccc(O)cc2)CSc2ccc(Cl)cc21 | 30.2% |
| CC(C)=CCNc1ncnc2c1ncn2C1OC(CO)C(O)C1O (configuration not stated) | -44.4% [1 mM] (active) |
| NC(=S)Nc1ccc2c(c1)Cc1ccccc1-2 | 69.4% |
| CCOc1cccc(-c2nc3sccn3c2-c2ccnc(S(C)(=O)=O)n2)c1 | -0.693% (active) |
| CN1C(=O)N(C)C2(c3ccccc3)N(CC(=O)Nc3ccccc3O)C(=O)NC12c1ccccc1 (configuration not stated) | 104% |
| O=CN1N=C(c2ccc(Nc3ccnc4cc(Cl)ccc34)cc2)CC1c1ccc(Cl)cc1 (configuration not stated) | -0.669% (active) |
| O=C(C[n+]1cccc2ccccc21)c1ccc(O)c(O)c1 | 16.1% |
